# High-throughput results from PubChem BioAssay.
# HT1080 IDH1KD tx: kills HT-1080 cells with IDH1 knockdown. HT-1080 IDH1 knockdown viability, ATP luminescence, 48 h. 360,000 tested, 2% active. AID 686971. Potency, µM (top dose mostly 46.1 µM), without a hit: at the highest dose activity, negative = toxicity, actives largely listed as cytotoxic;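 further: potency means the concentration at half of the fitted maximal effect; 0% = DMSO wells and -100% = cell-free medium wells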
#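 After a 2 h attachment period, IDH1KD HT-1080 cells took pin-transferred compound for 48 h at 37 °C; ATP-based luminescence after 10 min room-temperature reagent incubation reported viability.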
# ELG1 repair inh: blocks ELG1-dependent DNA repair in HEK293T cells; HEK293T ELG1-luciferase reporter, luminescence, 16 h; DNA damage induced by 5-fluorouridine; Potency, µM (doses to about 46.1 µM), without a hit: at the top dose activity change, negative = inhibition, usual class: inhibitors; 330,000 tested, 2.3% active; AID 504467; further: potency means the concentration at half of the fitted maximal effect; nearly all actives have a fitted effect of over 55% in size
#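 Luminescence from the luciferase reporter, measured 30 min after ONE-Glo reagent at room temperature, was the read-out. Beforehand, 2,000 cells per well were exposed for 16 hr at 37 °C to 5-fluorouridine together with compound or vehicle.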
# TDP1 cell noCPT: qHTS for Inhibitors of human tyrosyl-DNA phosphodiesterase 1 (TDP1): qHTS in cells in absence of CPT; DT40 Tdp1-/- hTDP1 cells, no CPT, ATP luminescence, 48 h; Potency, µM (series often up to 46.2 µM), for the others: at the top dose activity change, negative = growth inhibition, most hits filed as inhibitors; AID 686978, 2013; 420,000 tested, 15% active; further: potency means the concentration at half of the fitted maximal effect; nearly all actives have a fitted effect of over 55% in size
#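 A cellular qHTS used chicken DT40 cells lacking endogenous Tdp1 but carrying stably transfected human TDP1. Compounds were applied without camptothecin, and cell growth kinetics were judged by ATP-dependent luminescence after ≥48 hr.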
# DT40 TDP1 CPT: growth inhibition of DT40 Tdp1-/-;hTDP1 cells with camptothecin (screen for TDP1 inhibitors). chicken DT40 Tdp1-/-;hTDP1 cells + 20 nM CPT, ATP luminescence, 48 h. 420,000 tested, 12% active. Potency, µM (doses to about 46.2 µM), for the others: at the top dose activity change, negative = growth inhibition, hits mostly inhibitors. AID 686979; further: potency means the concentration at half of the fitted maximal effect; nearly all actives have a fitted effect of over 55% in size
#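 Chicken DT40 Tdp1-/- cells complemented with human TDP1, 400 cells/well, exposed to compounds plus 20 nM camptothecin for at least 48 h at 37 C; viability read as ATP content by CellTiter-Glo luminescence.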
# IL-1B inflam inh: blocks inflammasome-driven IL-1 beta release. 360,000 tested, 4.7% active. activity change, % at 57.5 µM. AID 743279. THP-1 LPS/ATP IL-1B secretion, AlphaLISA, 16 h; active compounds read low; in the data active means activity change below about -50%; inconclusive means mostly about -30% to -49%
#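 Secreted IL-1B measured by AlphaLISA bead assay after 16 h compound exposure of THP-1 cells; compounds (final up to 57.5 uM) added 1 h before LPS (250 ng/mL) and ATP (1.25 mM) stimulation; lower signal means less secretion.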
# HT1080NT lethal: kills 2HG-producing HT-1080-NT fibrosarcoma cells; 360,000 tested, 1.6% active; AID 686970; HT-1080-NT fibrosarcoma viability, CellTiter-Glo ATP luminescence, 48 h; Potency, µM (titrated, usually from 46.1 µM), for the others: at the highest dose activity, negative = less viability, usual class: cytotoxic;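 further: NT is the 2HG producing partner of a matched IDH1 knockdown line; potency means the concentration at half of the fitted maximal effect; 0% = DMSO-treated cells and -100% = media-only wells without cells; nearly all actives have a fitted effect of over 55% in size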
#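 Viability of the 2HG-overproducing fibrosarcoma line after 48 hours of compound exposure at 37 degrees C was determined by luminescence with CellTiter-Glo, and concentration-effect curves were then fitted and categorized.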
# * hit, by the source's call; ? = inconclusive; nt = no result given; [ ] = dose if it differs, or a comment. Only some compounds are listed: those with a hit (about 19% of all), similar ones and a draw of the others. Unless noted, the call rests on the fitted dose curve; in most records, active means well fitted curve in the direction sought with a large enough effect; inconclusive means small, poorly fitted or top-dose-only effect, or another doubt; inactive means no such curve, though single readings can be large; an effect the other way counts as inactive or inconclusive. Unless noted, on the % scale 0 is the no-effect control and ±100 the full control effect.
SMILES,HT1080 IDH1KD tx,ELG1 repair inh,TDP1 cell noCPT,DT40 TDP1 CPT,IL-1B inflam inh,HT1080NT lethal
COC(=O)c1ccc(COC(=O)c2ccc(CS(=O)(=O)c3ccc(C)cc3)cc2)cc1,?,-3%,-1%,3%,10,-1%
COc1cc(/C=N/Nc2ccccc2)ccc1O,21µM*,13%,-2%,1%,21,?
CCCCN1C(=O)C(CC(=O)NCc2cccc3ccccc23)CC(C(=O)N(CC)CC)=C1C (stereo not given),-2%,nt,?,?,0,-1%
CCCn1c(-c2ccc(OC)cc2)nc2nc3ccccc3nc21,0%,-16%,21µM*,23µM*,10,-1%
CC(C)NC(=O)c1ccc2c(=O)n(CC3CCCO3)c(=S)[nH]c2c1 (stereo not given),0%,-11%,-25%,3%,16,2%
CC(O)(c1cccc(F)c1)c1nc(-c2cnc3ccccc3c2)cs1 (stereo not given),?,nt,13µM*,15µM*,57,15µM*
COc1ccc(Cl)cc1NC(=O)C(C)OC(=O)Cn1cc(C(F)(F)F)ccc1=O (stereo not given),5%,-5%,-5%,?,23,9%[9.24 µM]
COCCN1CCCC(CNCc2cn(C)nc2-c2ccc(Oc3ccccc3)cc2)C1 (stereo not given),?,-9%,5.8µM*,18µM*,-51*,?
Cc1ccc(Cn2c(CNC(=O)c3ccccc3Br)nc3cccnc32)cc1,nt,nt,16µM*,?,nt,nt
CCOC(=O)C1CCN(c2ncnc3nc[nH]c23)CC1,8%,4%,-26%,-1%,-56*,0%
COc1ccc(CNC(=O)CCCCCn2c(=O)[nH]c3ccccc3c2=O)cc1,nt,nt,-3%,-18%,nt,nt
COc1cc(NC(=O)c2cc3c(Cl)nc4ccccc4c3s2)cc(OC)c1OC,18%,6.5µM*,8.2µM*,10µM*,-13,14%
c1ccc(-c2cncnc2)cc1,0%,24%,2%,-6%,41,2%
COc1ccc(NC(=O)C(NC(=O)c2ccc(C)cc2)c2ccccc2)cc1 (stereo not given),-18%,19%,9%,-15%,0,-1%
CCOC(=O)c1sc(NC(=O)C(C)Sc2nc(-c3ccccc3)cc(C(F)(F)F)n2)c(C(=O)OC)c1C (stereo not given),nt,nt,-9%,-3%,nt,nt
CCOc1cc(C(=O)Nc2ccc3nc(N4CCN(C)CC4)cc(C)c3c2)cc(OCC)c1OCC,nt,nt,4.6µM*,18µM*,nt,nt
COC1=CC(=O)c2nc(Cl)ccc2C1=O,2.9µM*,nt,1µM*,0.58µM*,-111*,3.7µM*
CCN(CC)C(=O)C1=C(C)N(Cc2ccccc2)C(=O)C(CC(=O)NCc2cccc3ccccc23)C1 (stereo not given),-3%,nt,18µM*,?,-21,-1%
O=C(N/N=C\c1ccc(Cl)s1)c1ccc(Cn2cccn2)o1,3%,17%,?,?,-16,21%
CCC(=O)c1ccc(OCC(O)Cn2c(C)nc3ccccc32)cc1 (stereo not given),23µM*,?,18µM*,18µM*,24,-1%
Cc1nn(-c2ccccc2)c2c1N(CCCC(=O)NCc1ccc(N(C)C)cc1)C(=O)CS2,nt,nt,23µM*,23µM*,nt,nt
COc1ccccc1NS(=O)(=O)c1cc(NC(=O)c2ccc(NC(C)=O)cc2)ccc1N1CCOCC1,3%,nt,5.8µM*,2.3µM*,-2,2%
O=C(CNC(=O)c1ccco1)N/N=C/c1cc(Br)ccc1O,26µM*,?,5.8µM*,2.9µM*,124,?
